# Reference: PubChem BioAssay (NCATS)
# Results filed as inconclusive are left out. A call without a number means that no potency is given here. A number with no mark means an inactive call. Activity calls are given as the source filed them. Unless noted, calls come from the whole dose curve; as a rule, active = well fitted curve in the direction sought with a large enough effect; inconclusive = small, poorly fitted or top-dose-only effect, or another doubt; inactive = no such curve, though single readings can be large; an effect the other way counts as inactive or inconclusive.
# Assays:
# [1] = target: Ubiquitin carboxyl-terminal hydrolase 1 (Homo sapiens) (UniProt O94782); test: Inhibitors of USP1/UAF1: Pilot qHTS (AID 504865);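 note: rhodamine fluorescence freed from ubiquitin-rhodamine substrate followed over time; top concentration of the series differs between compounds; nearly all actives have a fitted effect of over 35% in size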
# Outline: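 Enzyme-free wells gave the negative control, while test wells held 1nM USP1/UAF1 preincubated with compound for 15 min at room temperature. Ub-Rho at 150nM final started the reaction, and fluorescence at 480/540 nm was recorded kinetically.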
# [2] = target: Luciferin 4-monooxygenase (Photinus pyralis) (UniProt P08659); test: Biochemical firefly luciferase enzyme assay for NPC (AID 624030);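 note: purified P. pyralis luciferase at 10 nM with luciferin and ATP substrate; nearly all actives have a fitted effect of over 70% in size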
# Outline: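 Purified P. pyralis luciferase at 10 nM in 50 mM Tris Acetate (final), luminescence read within 5 minutes of enzyme addition to compounds. Activity normalised to PTC124 versus DMSO; concentration-response curves classed by r2, magnitude and activity.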
# [3] = S16 Schwann cell viability assay (CellTiter-Glo assay) (AID 624031);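 note: cellular ATP luminescence as a viability measure; nearly all actives have a fitted effect of over 70% in size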
# Outline: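 Untransfected S16 rat Schwann cells; compound 24 h, 37 °C/5% CO2; CellTiter-Glo ATP luminescence. % activity vs no-cell wells and DMSO controls (0%); concentration-effect curves classed by r2, response magnitude, activity.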
# [4] = S16 Schwann cell PMP22 intronic element firefly luciferase assay (AID 624032); note: potency is the fitted concentration of half-maximal effect; nearly all actives have a fitted effect of over 30% in size
# Outline: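 Rat S16 Schwann cells stably carrying firefly luciferase driven by a PMP22 intronic element, in 10% FBS, treated 24 h at 37 C. ONE-Glo luminescence normalized to PTC124 control and DMSO (0%); curves classed by r2, magnitude and activity.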
# [5] = S16 Schwann cell PMP22 intronic element beta-lactamase assay (AID 624044; calls by dose curve; note: nearly all actives have a fitted effect of over 15% in size)
# Outline: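 Beta-lactamase reporter under a PMP22 intronic regulatory element in stable S16 rat Schwann cells; 24 h compound exposure. 460 nm blue signal normalized between DMSO (0%) and potassium clavulanate, with 535 nm FRET tracking viability; curves classed by r2 and response.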
# [6] = qHTS profiling for inhibitors of Plasmodium falciparum proliferation (AID 504749); note: nearly all actives have a fitted effect of over 60% in size; conditions: P. falciparum in erythrocytes, SYBR Green DNA, 72 h, at 28.7 µM (top of the series)
# Outline: (§1)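 SYBR Green fluorescence (ex 485 nm, em 535 nm) reports parasite DNA after 72 h compound exposure of infected red cells at 0.3% parasitemia, 2.5% hematocrit; signal normalized to 0.29 uM artemisinin and vehicle wells.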
# 3D7 = test: as above; conditions: P. falciparum in erythrocytes, SYBR Green DNA, 72 h; series mostly up to 28.7 µM
# Outline: as §1
# 7G8 = test: as above; conditions: P. falciparum in erythrocytes, SYBR Green DNA, 72 h; series mostly up to 28.7 µM
# Outline: as §1
# AA1029 = test: as above; conditions: P. falciparum in erythrocytes, SYBR Green DNA, 72 h; series mostly up to 28.7 µM
# Outline: as §1
# AS120 = test: as above; conditions: P. falciparum in erythrocytes, SYBR Green DNA, 72 h; series mostly up to 28.7 µM
# Outline: as §1
# ATS189 = test: as above; conditions: P. falciparum in erythrocytes, SYBR Green DNA, 72 h; series mostly up to 28.7 µM
# Outline: as §1
# ATS95 = test: as above; conditions: P. falciparum in erythrocytes, SYBR Green DNA, 72 h; series mostly up to 28.7 µM
# Outline: as §1
# C2A = test: as above; conditions: P. falciparum in erythrocytes, SYBR Green DNA, 72 h; series mostly up to 28.7 µM
# Outline: as §1
# CP185 = test: as above; conditions: P. falciparum in erythrocytes, SYBR Green DNA, 72 h; series mostly up to 28.7 µM
# Outline: as §1
# CP191 = test: as above; conditions: P. falciparum in erythrocytes, SYBR Green DNA, 72 h; series mostly up to 28.7 µM
# Outline: as §1
# CP192 = test: as above; conditions: P. falciparum in erythrocytes, SYBR Green DNA, 72 h; series mostly up to 28.7 µM
# Outline: as §1
# CP194 = test: as above; conditions: P. falciparum in erythrocytes, SYBR Green DNA, 72 h; series mostly up to 28.7 µM
# Outline: as §1
# CP201 = test: as above; conditions: P. falciparum in erythrocytes, SYBR Green DNA, 72 h; series mostly up to 28.7 µM
# Outline: as §1
# CP203 = test: as above; conditions: P. falciparum in erythrocytes, SYBR Green DNA, 72 h; series mostly up to 28.7 µM
# Outline: as §1
# CP211 = test: as above; conditions: P. falciparum in erythrocytes, SYBR Green DNA, 72 h; series mostly up to 28.7 µM
# Outline: as §1
# CP215 = test: as above; conditions: P. falciparum in erythrocytes, SYBR Green DNA, 72 h; series mostly up to 28.7 µM
# Outline: as §1
# CP217 = test: as above; conditions: P. falciparum in erythrocytes, SYBR Green DNA, 72 h; series mostly up to 28.7 µM
# Outline: as §1
# CP237 = test: as above; conditions: P. falciparum in erythrocytes, SYBR Green DNA, 72 h; series mostly up to 28.7 µM
# Outline: as §1
# CP238 = test: as above; conditions: P. falciparum in erythrocytes, SYBR Green DNA, 72 h; series mostly up to 28.7 µM
# Outline: as §1
# CP247 = test: as above; conditions: P. falciparum in erythrocytes, SYBR Green DNA, 72 h; series mostly up to 28.7 µM
# Outline: as §1
# CP250 = test: as above; conditions: P. falciparum in erythrocytes, SYBR Green DNA, 72 h; series mostly up to 28.7 µM
# Outline: as §1
# CP252 = test: as above; conditions: P. falciparum in erythrocytes, SYBR Green DNA, 72 h; series mostly up to 28.7 µM
# Outline: as §1
# CP256 = test: as above; conditions: P. falciparum in erythrocytes, SYBR Green DNA, 72 h; series mostly up to 28.7 µM
# Outline: as §1
# CP260 = test: as above; conditions: P. falciparum in erythrocytes, SYBR Green DNA, 72 h; series mostly up to 28.7 µM
# Outline: as §1
# CP262 = test: as above; conditions: P. falciparum in erythrocytes, SYBR Green DNA, 72 h; series mostly up to 28.7 µM
# Outline: as §1
# CP265 = test: as above; conditions: P. falciparum in erythrocytes, SYBR Green DNA, 72 h; series mostly up to 28.7 µM
# Outline: as §1
# Chain of Luciferin 4-monooxygenase (Photinus pyralis) (P08659 whole entry, looked up): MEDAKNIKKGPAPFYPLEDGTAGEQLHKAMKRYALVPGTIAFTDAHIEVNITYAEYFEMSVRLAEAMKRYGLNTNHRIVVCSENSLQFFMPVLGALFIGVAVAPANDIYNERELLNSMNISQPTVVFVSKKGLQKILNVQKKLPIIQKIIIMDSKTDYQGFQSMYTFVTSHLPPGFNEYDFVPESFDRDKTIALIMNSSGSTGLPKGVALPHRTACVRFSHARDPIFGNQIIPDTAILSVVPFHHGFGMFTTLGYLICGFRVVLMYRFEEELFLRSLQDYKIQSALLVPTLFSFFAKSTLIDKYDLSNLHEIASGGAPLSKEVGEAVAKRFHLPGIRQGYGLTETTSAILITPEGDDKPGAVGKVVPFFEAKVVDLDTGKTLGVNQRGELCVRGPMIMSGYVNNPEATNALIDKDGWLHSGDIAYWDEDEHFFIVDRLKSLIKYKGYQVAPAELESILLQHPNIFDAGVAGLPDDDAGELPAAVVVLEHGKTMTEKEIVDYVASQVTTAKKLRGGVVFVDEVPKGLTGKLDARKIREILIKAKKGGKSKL
# Chain of Ubiquitin carboxyl-terminal hydrolase 1 (Homo sapiens) (O94782 whole entry, looked up): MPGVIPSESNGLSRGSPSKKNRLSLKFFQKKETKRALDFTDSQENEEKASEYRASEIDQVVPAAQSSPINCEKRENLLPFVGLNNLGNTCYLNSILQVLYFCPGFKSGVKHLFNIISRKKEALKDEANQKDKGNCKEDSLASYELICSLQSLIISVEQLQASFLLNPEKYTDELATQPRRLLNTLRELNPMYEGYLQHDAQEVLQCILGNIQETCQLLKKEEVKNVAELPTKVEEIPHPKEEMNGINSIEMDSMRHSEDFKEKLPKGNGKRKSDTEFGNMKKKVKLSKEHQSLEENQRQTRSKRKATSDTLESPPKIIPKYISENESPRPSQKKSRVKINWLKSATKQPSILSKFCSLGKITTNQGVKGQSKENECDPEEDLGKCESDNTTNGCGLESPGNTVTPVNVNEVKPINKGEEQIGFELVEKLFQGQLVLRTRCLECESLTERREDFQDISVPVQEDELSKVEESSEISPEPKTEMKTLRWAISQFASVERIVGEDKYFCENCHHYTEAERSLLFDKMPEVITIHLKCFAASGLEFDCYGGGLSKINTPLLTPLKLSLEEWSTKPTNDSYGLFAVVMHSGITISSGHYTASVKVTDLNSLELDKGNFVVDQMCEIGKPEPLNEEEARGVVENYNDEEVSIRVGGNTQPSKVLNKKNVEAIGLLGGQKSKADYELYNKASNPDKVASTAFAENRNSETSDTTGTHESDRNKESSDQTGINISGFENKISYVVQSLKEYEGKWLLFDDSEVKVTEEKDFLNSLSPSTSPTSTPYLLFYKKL
smiles,measurement,setting,value
CCOC(=O)C(CS)NCCN[C@@H](CS)C(=O)OCC (some centres not stated),Potency,[1],inactive
same,Potency,[2],inactive
same,Potency,[3],inactive
same,Potency,[4],10.2 µM (active)
same,Potency,[5],inactive
same,"activity, negative = inhibition",[6]; parasite line A,-2.53%
same,"activity, negative = inhibition",[6]; parasite line B,-3.46%
same,Potency,3D7,inactive
same,Potency,7G8,inactive
same,Potency,AA1029,inactive
same,Potency,AS120,inactive
same,Potency,ATS189,inactive
same,Potency,ATS95,inactive
same,Potency,C2A,inactive
same,Potency,CP185,inactive
same,Potency,CP191,inactive
same,Potency,CP192,inactive
same,Potency,CP194,inactive
same,Potency,CP201,inactive
same,Potency,CP203,inactive
same,Potency,CP211,inactive
same,Potency,CP215,inactive
same,Potency,CP217,inactive
same,Potency,CP237,inactive
same,Potency,CP238,inactive
same,Potency,CP247,inactive
same,Potency,CP250,inactive
same,Potency,CP252,inactive
same,Potency,CP256,inactive
same,Potency,CP260,inactive
same,Potency,CP262,inactive
same,Potency,CP265,inactive
